Bioassay records (PubChem BioAssay)
RORgamma inh – ROR gamma (mouse) transcription inhibition | P51450 | Drosophila S2 Gal4-RORgamma UAS-luciferase reporter, 20 h | Potency, µM (highest dose often 53.6 µM), for inactives: at the highest dose activity change, negative = inhibition, most hits filed as inhibitors | 5.4% of 310,000 active; also: potency is read from the fitted curve at half-maximal effect; % is scaled to controls: 0 for no effect and ±100 for the full control effect; nearly all actives have a fitted effect of over 60% in size
Target sequence (P51450 whole entry, looked up, the tested form may be a part): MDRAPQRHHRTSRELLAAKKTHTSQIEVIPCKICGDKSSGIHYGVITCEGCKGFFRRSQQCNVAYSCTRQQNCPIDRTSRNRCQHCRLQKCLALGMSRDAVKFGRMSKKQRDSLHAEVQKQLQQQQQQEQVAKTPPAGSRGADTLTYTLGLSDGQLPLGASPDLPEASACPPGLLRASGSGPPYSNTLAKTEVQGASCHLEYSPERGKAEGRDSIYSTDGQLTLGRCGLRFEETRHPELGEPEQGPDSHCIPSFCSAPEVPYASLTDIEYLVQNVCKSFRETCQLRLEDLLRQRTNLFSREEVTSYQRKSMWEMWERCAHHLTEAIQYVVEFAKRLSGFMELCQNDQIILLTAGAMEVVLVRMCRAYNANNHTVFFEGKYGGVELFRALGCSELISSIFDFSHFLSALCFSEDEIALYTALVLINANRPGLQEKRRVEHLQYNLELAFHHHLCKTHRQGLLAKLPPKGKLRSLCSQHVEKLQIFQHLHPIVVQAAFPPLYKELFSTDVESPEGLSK
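Compounds are pin-transferred onto Drosophila Schneider cells expressing a copper-inducible Gal4–ROR gamma transactivation domain fusion. After 1 hr, copper sulfate is added to 700 uM final; luciferase is read 20 hr later.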
SW480 rerep – inducers of DNA re-replication in SW480 colon cancer cells; SW480 DNA re-replication, Hoechst DNA content imaging, 48 h; Potency, µM (top dose mostly 46.1 µM), without a hit: at the highest dose re-replication activation, hits mostly activators; 1.8% of 340,000 active; also: potency is read from the fitted curve at half-maximal effect; % of control where 0% means no effect; nearly all actives have a fitted effect of over 55% in size
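Readout is total intensity of Hoechst-stained nuclei, excited at 405 nm and collected at 500-530 nm. Compound treatment lasted 48 hr at 37 C in 5% CO2 before staining.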
MCF10A rerep – DNA re-replication induction in MCF 10a cells; 2.9% of 350,000 active; Potency, µM (series often up to 46.1 µM), for the others: top-dose activity, positive = re-replication, hits mostly activators; MCF 10A DNA re-replication, Hoechst nuclear intensity, 48 h; also: potency is read from the fitted curve at half-maximal effect; % of control where 0% means no effect; nearly all actives have a fitted effect of over 50% in size
Gal4-VP16 FLuc – inhibits Gal4-VP16 luciferase reporter, ROR gamma counter-screen | Potency, µM (doses to about 53.6 µM), inactives show at the top dose activity, negative = inhibition, actives largely listed as inhibitors | 3.5% of 310,000 active | Drosophila S2 Gal4-VP16 UAS-luciferase, luminescence, 20 h;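 also: Gal4-VP16 expression switched on by copper sulfate through the metallothionein promoter; potency is read from the fitted curve at half-maximal effect; % is scaled to controls: 0 for no effect and ±100 for the full control effect; nearly all actives have a fitted effect of over 50% in size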
IL1B secr inh – inflammasome signaling inhibition, IL-1 beta readout; THP-1 LPS/ATP IL-1B secretion, AlphaLISA, 16 h; active compounds read low; activity change, % at 57.5 µM; 4.7% of 360,000 active; AID 743279; in the data active = activity change below about -50%; inconclusive = mostly about -30% to -49%; also: % is scaled to controls: 0 for no effect and ±100 for the full control effect
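THP-1 cells pretreated 1 hr with compounds (up to 57.5 uM final), then stimulated with LPS (250 ng/mL final) plus ATP (1.25 mM final); secreted IL-1B measured by AlphaLISA after 16 hr, decreased signal indicating inhibition.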
* marks the source's active call; other numbers are inactive results; [ ] = dose if it differs, or a comment. An excerpt weighted towards active compounds, which were near 11% of everything screened. Unless noted, calls follow the shape of the dose curve; as a rule, active = well fitted curve in the direction sought with a large enough effect; inconclusive = small, poorly fitted or top-dose-only effect, or another doubt; inactive = no such curve, though single readings can be large; an effect the other way counts as inactive or inconclusive.

`CC(=O)Nc1ccc(OCC(O)Cn2c(CO)nc3ccccc32)cc1` (stereo unspecified) gave RORgamma inh 1.3%, SW480 rerep -49.7%, MCF10A rerep -12.7%, Gal4-VP16 FLuc -14.4% and IL1B secr inh 10.2.
`COc1ccc([C@]23Cc4cc(OC)c(OC)cc4C(O2)C2=C(CCCC2=O)O3)cc1` gave RORgamma inh 6.7%[10 µM] and Gal4-VP16 FLuc -0.5%[10 µM].
`O=C(c1ccc2c3c(cccc13)CC2)C1CCCN(Cc2ccccn2)C1` (stereo unspecified) gave RORgamma inh 3.55µM*, SW480 rerep -2.7%, MCF10A rerep inconclusive, Gal4-VP16 FLuc 11.2µM* and IL1B secr inh 5.8.
O=C(NCCCNC(=O)c1ccc(-c2cc(Cl)ccc2Cl)o1)c1cnccn1 was read as RORgamma inh -24.8%, SW480 rerep -2.8%, MCF10A rerep 5.2%, Gal4-VP16 FLuc -5.7% and IL1B secr inh -8.9.
`S=c1[nH]nc(-c2cc(-c3ccccc3)n[nH]2)n1/N=C/c1ccc(Cl)c(Cl)c1` gave RORgamma inh 10µM*, SW480 rerep -118.3%, MCF10A rerep 1.3%, Gal4-VP16 FLuc 7.94µM* and IL1B secr inh 63.1.
For COc1cc2c(cc1OC)C(c1ccccc1)N(C(=O)CCl)CC2 (stereo unspecified) the results were RORgamma inh 25.1µM*, SW480 rerep 16.4µM*, MCF10A rerep 16.4µM*, Gal4-VP16 FLuc inconclusive and IL1B secr inh -95.7*.
N#Cc1ccsc1NC(=O)CCN1CCN(C(c2ccccc2)c2ccccc2)CC1 was read as RORgamma inh -28.6%, SW480 rerep inconclusive, MCF10A rerep inconclusive, Gal4-VP16 FLuc -1.9% and IL1B secr inh -16.7.
`Cc1ccc(Cn2nnc3c(=O)[nH]c(C4CCN(S(=O)(=O)c5ccccc5F)CC4)nc32)cc1` gave RORgamma inh 4.9%, SW480 rerep 22.3%, MCF10A rerep -7.3%, Gal4-VP16 FLuc -2.1% and IL1B secr inh -60.6*.
Screening O=C(COc1ccccc1)Nc1nnc(-c2ccco2)o1 returned RORgamma inh 15.8µM*, SW480 rerep 0.7%, MCF10A rerep -0.7%, Gal4-VP16 FLuc inconclusive and IL1B secr inh -6.1.
CCc1ccc2[nH]c(=O)c(CN(Cc3ccco3)C(=S)NCC3CCCO3)cc2c1 (stereo unspecified) was read as RORgamma inh 2.1%, SW480 rerep -3.2%, MCF10A rerep -7.4%, Gal4-VP16 FLuc -2.6% and IL1B secr inh -115.4*.
CCOc1cccc(/C=N/NC(=O)c2ccc3c(c2)OCCO3)c1O was read as RORgamma inh 0.398µM*, SW480 rerep inconclusive, MCF10A rerep -14.3%, Gal4-VP16 FLuc 0.631µM* and IL1B secr inh 62.0.
`O=C(Nc1ccc2oc(=O)ccc2c1)c1ccc(-c2ccccc2[N+](=O)[O-])o1` gave RORgamma inh -44.2%, SW480 rerep inconclusive, MCF10A rerep 11.6µM*, Gal4-VP16 FLuc inconclusive and IL1B secr inh 22.6.
For CC1(c2nnnn2Cc2ccccc2)CCC(=O)N1CCc1ccc(O)cc1 (stereo unspecified) the results were IL1B secr inh -2.4.
Screening Cc1cc(=O)oc2cc(OCC3CC(c4ccc(Br)cc4)=NO3)ccc12 (stereo unspecified) returned RORgamma inh 34.6%, SW480 rerep inconclusive, MCF10A rerep 9.2µM*, Gal4-VP16 FLuc inconclusive and IL1B secr inh 24.8.
Screening N#Cc1ccc(COC(=O)CN2C(=O)NC3(CCCC3)C2=O)cc1 returned SW480 rerep -0.5%, MCF10A rerep -0.7% and IL1B secr inh -5.2.
`CC(C)=CCC/C(C)=C/CC/C(C)=C/CC/C=C(\C)CC/C=C(\C)CCC=C(C)C` gave RORgamma inh 9.3%, SW480 rerep -0.6%, MCF10A rerep -2.4% and Gal4-VP16 FLuc -4.3%.
`CC(C)(C)c1ccc(C(=O)NCC(=O)N2CCCCCC2)cc1` gave RORgamma inh inconclusive, SW480 rerep inconclusive, MCF10A rerep -4.0%, Gal4-VP16 FLuc 13.2% and IL1B secr inh -7.6.
